According to PubChem BioAssay AID743314 (Broad Institute, 2014):
Entries with a potency or affinity are not part of this list. Inconclusive results are not listed. Calls of active or inactive are those of the source.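 The calls were made as follows: active = fitted half-maximal concentration no higher than twice the top tested dose, in every repeat run; inconclusive = repeat runs disagree, poor fit, or flat partial inhibition; inactive = the rest.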

biological target: Endoplasmic reticulum aminopeptidase 1 (Homo sapiens) (UniProt Q9NZ08); assay: inhibition of human ERAP1 enzyme activity – biochemical, cherry-pick, set 2, plate reader, dose response (AID 743314); details: Recombinant ERAP1, Leu-AMC fluorescence, 60 min; series mostly up to 11 µM;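 also: 0% = neutral control wells and -100% = L-leucinethiol positive control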
Sequence (Q9NZ08 whole entry, looked up): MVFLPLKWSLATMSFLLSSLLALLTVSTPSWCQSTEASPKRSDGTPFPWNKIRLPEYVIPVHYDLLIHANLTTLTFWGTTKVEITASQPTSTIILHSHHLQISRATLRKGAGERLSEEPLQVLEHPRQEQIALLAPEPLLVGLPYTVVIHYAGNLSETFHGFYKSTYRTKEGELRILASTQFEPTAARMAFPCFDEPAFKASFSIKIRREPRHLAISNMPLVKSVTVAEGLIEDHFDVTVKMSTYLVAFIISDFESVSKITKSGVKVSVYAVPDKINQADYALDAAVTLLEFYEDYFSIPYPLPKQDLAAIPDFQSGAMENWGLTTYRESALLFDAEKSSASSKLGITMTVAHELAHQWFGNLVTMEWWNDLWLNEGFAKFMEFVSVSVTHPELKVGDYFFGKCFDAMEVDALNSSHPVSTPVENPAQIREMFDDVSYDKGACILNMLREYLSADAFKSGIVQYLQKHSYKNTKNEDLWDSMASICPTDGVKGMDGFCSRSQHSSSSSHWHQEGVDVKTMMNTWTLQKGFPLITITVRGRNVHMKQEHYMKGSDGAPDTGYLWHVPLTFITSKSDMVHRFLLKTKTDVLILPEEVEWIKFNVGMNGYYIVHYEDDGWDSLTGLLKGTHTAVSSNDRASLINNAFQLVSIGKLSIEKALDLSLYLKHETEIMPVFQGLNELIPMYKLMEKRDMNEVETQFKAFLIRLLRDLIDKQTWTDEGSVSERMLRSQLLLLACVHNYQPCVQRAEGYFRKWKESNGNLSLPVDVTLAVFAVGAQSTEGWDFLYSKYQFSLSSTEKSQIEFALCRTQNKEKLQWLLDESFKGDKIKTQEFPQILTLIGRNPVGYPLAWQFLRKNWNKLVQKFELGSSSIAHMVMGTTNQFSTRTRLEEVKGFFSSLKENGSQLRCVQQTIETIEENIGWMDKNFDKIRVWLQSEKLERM

outcome, inactive:
CCN1CCN(c2ccc(S(=O)(=O)N3CCCCC3)cc2NC(=O)c2ccccc2)CC1, COc1ccccc1OCCNC(=O)C1CCCCC1, O=C(CC1CC1)N1[C@H](CO)[C@H](c2ccccc2)C12CN(Cc1cc(F)ccc1F)C2, Cc1oc2c(c(C)cc3oc(=O)c(CC(=O)N[C@H](C(=O)O)C(C)C)c(C)c32)c1C, C[C@@H]1CCCCO[C@H](CN(C)C)[C@H](C)CN([C@@H](C)CO)C(=O)c2cc(NS(=O)(=O)c3ccc(Cl)cc3)ccc2O1, COc1ccccc1-c1cc(-c2ccccc2)nc(SCC(=O)O)c1C#N, COc1ccc(CN(C)C[C@H]2Oc3c(NC(=O)NC4CCCCC4)cccc3C(=O)N([C@@H](C)CO)C[C@H]2C)cc1, O=S(=O)(Nc1cccc(-c2cn3c(n2)SCC3)c1)c1ccccc1, C[C@H]1CN([C@@H](C)CO)C(=O)c2cccc(NC(=O)Nc3ccc(C(F)(F)F)cc3)c2O[C@H]1CN(C)C, Cc1ccc(S(=O)(=O)Nc2ccc3c(c2)CC(=O)N([C@H](C)CO)C[C@H](C)[C@H](CN(C)Cc2ccccc2)O3)cc1, COc1ccc2c3c([nH]c2c1)[C@H](CO)N(CC1CC1)CC31CCN(C(=O)c2ccccc2F)CC1, O=S(=O)(Nc1cccc(-c2cn3c(n2)SCC3)c1)c1ccccc1F, CCCCC1CCC(C(=O)OC(C)C(=O)Nc2ccc(NC(C)=O)cc2)CC1 (stereo not drawn), C[C@@H]1CN([C@H](C)CO)C(=O)c2cccc(NC(=O)Nc3ccccc3)c2O[C@@H]1CN(C)Cc1ccc(C(=O)O)cc1, Cc1noc(C)c1NC(=O)N(C)C[C@@H]1Oc2c(NC(=O)Nc3ccc(F)cc3)cccc2C(=O)N([C@H](C)CO)C[C@H]1C, COc1ccc(-c2cc(=O)oc3cc(OC(C)C(=O)NC(Cc4c[nH]c5ccc(O)cc45)C(=O)O)ccc23)cc1 (stereo not drawn), C[C@@H]1CN([C@@H](C)CO)C(=O)c2cccc(NC(=O)Nc3ccc(C(F)(F)F)cc3)c2O[C@H]1CN(C)C, CCCC#Cc1ccc2c(c1)O[C@H](CN(C)Cc1ccncc1)[C@@H](C)CN([C@H](C)CO)S2(=O)=O, Cc1ccc(OCC(=O)Nc2ccc(S(=O)(=O)N(C)C3CCN(C)CC3)cc2)c(C)c1, C[C@H](CO)N1C[C@H](C)[C@@H](CN(C)C(=O)Nc2ccccc2)Oc2ccc(NC(=O)c3ccncc3)cc2C1=O, CN1c2ccc(-c3ccccc3)cc2[C@H]2[C@H](CCN2C(=O)c2ccccc2)[C@@H]1CO, CCN(C(=O)COC(=O)c1cnc(C)cn1)C1CCS(=O)(=O)C1 (stereo not drawn), c1ccc(Nc2nc(NCC3CCCO3)c3ccccc3n2)cc1 (stereo not drawn), Cc1noc(C)c1NC(=O)N(C)C[C@@H]1Oc2c(NC(=O)Nc3ccc(F)cc3)cccc2C(=O)N([C@@H](C)CO)C[C@@H]1C, COc1ccccc1CN1CC[C@@H]2[C@H](CO)Nc3ccc(-c4cccc(C(=O)N(C)C)c4)cc3[C@@H]21, C[C@H](CO)N1C[C@H](C)[C@H](CN(C)Cc2ccc(C(=O)O)cc2)Oc2c(NC(=O)Nc3ccccc3)cccc2C1=O, CCCNC(=O)C[C@H]1CC[C@@H]2[C@H](COC[C@H](O)CN2C(=O)Nc2cccc(Cl)c2)O1, C[C@@H]1CN([C@@H](C)CO)C(=O)c2cc(-c3ccc(F)cc3)cnc2O[C@@H]1CN(C)CC1CCCCC1, Cc1noc(C)c1NC(=O)N(C)C[C@H]1Oc2c(NC(=O)Nc3ccc(F)cc3)cccc2C(=O)N([C@@H](C)CO)C[C@@H]1C, Cc1cccc(C)c1NC(=O)CSc1nnc(NC(=O)c2ccccc2C(=O)O)s1, C[C@H]1CCCCO[C@@H](CN(C)S(=O)(=O)c2cn(C)cn2)[C@@H](C)CN([C@@H](C)CO)C(=O)c2cc(NC(=O)Nc3ccccc3)ccc2O1, Cc1ccc(S(=O)(=O)N2CCN(C(=O)COC(=O)c3ccc(Cl)c(S(N)(=O)=O)c3)CC2)c(C)c1, C[C@@H]1CN([C@H](C)CO)C(=O)c2cccc(NS(=O)(=O)c3ccc(Cl)cc3)c2O[C@@H]1CN(C)C(=O)Nc1ccccc1, N#Cc1ccccc1OCC(=O)OCC(=O)c1ccc2c(c1)NC(=O)CO2, CCN(CC(=O)Nc1ccccc1C(F)(F)F)C(=O)Cn1c(=O)cnc2ccccc21, CCN(Cc1ccc(OC)c(F)c1)C(=O)C1CCCO1 (stereo not drawn), C[C@@H]1CN([C@H](C)CO)C(=O)c2cc(NC(=O)CCN3CCOCC3)ccc2O[C@@H]1CN(C)S(=O)(=O)c1ccccc1

Activity change, negative = inhibition, inactive:
O=C(O)c1ccc(N2N=C(c3ccccc3)CC2c2ccccc2)cc1 (stereo not drawn) -7.44% [at 2.6 µM]
